Results from paper PMC13494018.
A number with no mark means an inactive call. No rule for the calls is given here.

B1: d8r1_design_ppi_128_dldesign_0_cycle1_af2pred (protein)
chain: AQLEQIKAQAKKEIEEALEYAKKAKTDPSYLAKALGHLNKASQLAKQLPNAEEVKAEIDKAISAAIAGDYETVKKEAEEAIKLLEKD
B2: d8r1_design_ppi_254_dldesign_0_cycle1_af2pred (protein)
chain: AAAQAAAAEALRKVREAFSEAIALTVKNPEEGEKKFKEAEKLAEAAVKEQKAVDPAVGAALAKQVEATVKSAKEIMELIKKAKE
B3: d8r1_design_ppi_167_dldesign_0_cycle0_af2pred (protein)
chain: SSEERYAEAAKLLAETAAKAAALIAKNPAVAEAAKEMQRYAARAAAALVAGDEEKAKEYKKKMEEALAKAEALVA
B4: d8r1_design_ppi_479_dldesign_0_cycle0_af2pred (protein)
chain: EELAKEARELAKRGIEDPEKAPEAGRKIAELAAKAVAEGDSEAAAEAVAELTRLHKANPEAGREALILMAQKIAKVAREK
B5: d8r1_design_ppi_179_dldesign_0_cycle1_af2pred (protein)
chain: MESARNAAEGIAKAAEENPESGARLGKGAVEVLAKRDIEAAVEAARLAAELSKEAGKEEVAEVMKKLAEEAEKKL
B6: d8r1_design_ppi_669_dldesign_0_cycle1_af2pred (protein)
chain: AAAAAAANVRKVGEVSIEYVERVDAVSGANFAAGAFRGLATLLPPEVAKHAAAAAEKVRETGEKETKEALIETIRTTTAEIAALIEA
B7: d8r1_design_ppi_307_dldesign_0_cycle0_af2pred (protein)
chain: EEARAEALAAEAAATAAALLAAARATDPRADIAAGAAALTAAAREAAALSPAAAAKVRAVIATFMAEALKLMDS
B8: d8r1_design_ppi_684_dldesign_0_cycle1_af2pred (protein)
chain: AAAEEAEEKKYAMAKAAGAAASEIAKIDPALGRKVAIAAGEALSVDLETSYKILTDTLTEVAETGSPEAAAEAQKALDAVEAAYKA
B9: d8r1_design_ppi_1041_dldesign_0_cycle1_af2pred (protein)
chain: MEEKEEEEAKKAAKAAVDAATKVAEKAAKASTPEVAKKLTAAAKGLKGATELLAKINPKNAAAFAKAAAERFTKIAEKAVKDAA
B10: d8r1_design_ppi_573_dldesign_0_cycle1_af2pred (protein)
chain: SAEQAALEAKAKEAALKAWEAAKQYKKTGYQEFKDAAKEYAYAAIAYFRGDTAAGKKYRDAADKLWAKAQAIAAA
B11: d8r1_design_ppi_219_dldesign_0_cycle0_af2pred (protein)
chain: GERIKRNAEIVAATYAEVAALAAGEKEATARRAAGLLAAGAMSPEGREEYLAEALALAAEVGAEAAALVAEAAAAI
B12: d8r1_design_ppi_243_dldesign_0_cycle1_af2pred (protein)
chain: DQNLKGALLIGQANAYAVAAAKAAAAAGAPAAEVQAAIDKVRAMTAEAGKLSPSLASTAERVAAIEGARLAAAA
B13: d8r1_design_ppi_623_dldesign_0_cycle1_af2pred (protein)
chain: AAAAAAADAAAAALLDAAAAAAKAAVELTPEEAAAVLGAIAAAAATALALAKDPAAKAKLLATASEVANTAAQNLSQAVRREEE
B14: d8r1_design_ppi_855_dldesign_0_cycle1_af2pred (protein)
chain: GTGKNLIKVLETSAEKTAALAAELAPDPAAATALADAFEASAKGFAAIAKELGTEAEVKPAAEKAIKKVRDALDKALAAAAA
B15: d8r1_design_ppi_146_dldesign_0_cycle1_af2pred (protein)
chain: YAQKIREAAEKLKSPEKKATLNAFADIAAKLEAEAKKAAAKDPAEGAKKLTAAKNLAAGALKLAEAKKEEE
B16: d8r1_design_ppi_59_dldesign_0_cycle0_af2pred (protein)
chain: MSELAEEAIKALVAAHNAAAALAALGRTAEAAALSRQASEAFGKAFKALQEGDEETAKKYLEELKAIAAKAAEAAAAAAAAAAAA
B17: d8r1_design_ppi_408_dldesign_0_cycle1_af2pred (protein)
chain: ASAEAKKKALELIKKAVALTSQGLAKGDKALVKKGLEYAKKAKEEAAKSADAATLLKAVDNVEAMAKTVLDAL
B18: d8r1_design_ppi_23_dldesign_0_cycle1_af2pred (protein)
chain: DAEEKKKLAKKMEEMAKKVAAAGKAVPAVKAEADATAKALKAMAKLALEGSLEDAKSLLKAGEAAAKRVLEKAKAAAAAAA
B19: d8r1_design_ppi_1215_dldesign_0_cycle1_af2pred (protein)
chain: AEEVGRMALTAAEAGERIALEKVKDPATAAEGAALAKVAADALKAAAEKVPEVAERLNKAATELYKKVADAA
B20: d8r1_design_ppi_1104_dldesign_0_cycle1_af2pred (protein)
chain: DDLLKQAQATLKQAAALAATVSLAAASDFNAAMFLMRNPKNIPQAIKYAQQGAALAAASAKAPQIKALADEAVKLMKALAKAAAA
B21: d8r1_design_ppi_384_dldesign_0_cycle1_af2pred (protein)
chain: SAKEAAAKAARNAAAAAKKADEAGFNPKVIASLAKAAGEEALVSPESVEAAEEAAKIAEKYPSKEAQEAAKYAKELAKAAKAKAA
B22: d8r1_design_ppi_793_dldesign_0_cycle1_af2pred (protein)
chain: GISPESAKKLAKQMLEDALKAAEEARKLIKEGATPEEVQKAIRGAQAAADAAEALAKVDPAVAPYAKKAKAAVEEARKLAK
B23: d8r1_design_ppi_1481_dldesign_0_cycle0_af2pred (protein)
chain: SSEANDAALKEGMALASATLAQARALIAAGGAAAAAAAAALAEAAVARLRELGAKYPQRAASFAALGEALRREVARLAA
B24: d8r1_design_ppi_877_dldesign_0_cycle1_af2pred (protein)
chain: ALAAEAAAAIAKARELLKEIKETGKESKSESVRRFAEGVARKVQALIDQAEAAAADPATALALAKAALKLAEEGLAAVKTLKKAYEE
B25: d8r1_design_ppi_1130_dldesign_0_cycle0_af2pred (protein)
chain: SAEEAEKAAKELIELAKKAAEDPSYIPEAAALAAKHIGTPEARTALAEAIKILMQKSPELAKQFLAAFSAALAALRAAA
B26: d8r1_design_ppi_128_dldesign_0_cycle0_af2pred (protein)
chain: EELEKLKEEAKKEIKEALEYTEKAKEDPDYLAKALGHLNKARQLAAKLPSAEEVKKEIDKMISAAMAGDVEKAKEYAEKAIKLLEKD
B27: d8r1_design_ppi_423_dldesign_0_cycle1_af2pred (protein)
chain: DESDKNMELLTKAGAATSELVAKARADAKAAAAEGPEAVKAVAEEHSAKIKEVAEKLGKESSKSASFKGLIETATKTIKAYADAVVA
B28: d8r1_design_ppi_56_dldesign_0_cycle0_af2pred (protein)
chain: EAEKALKEAAEKIKKAAKEAEKDPEKAVEYFSEALAYAMRTAIKYPEIAAALGAAAAGLAEGAREAKKDVEKGVKIAEKAAKELEKA
B29: d8r1_design_ppi_987_dldesign_0_cycle0_af2pred (protein)
chain: QAVLDKANELLAKAMKLFGKLSPENYAAALAAADAAIAAAKELQKEDPELGAALLASAEALKAAIKAKAA
B30: d8r1_design_ppi_307_dldesign_0_cycle1_af2pred (protein)
chain: MMEEAEKIAEEAKKTADELLAQAKKGDPKPYVNQGFAELNKLLQEAAKLSPEAAEKVKEVLAEFRKQASKILDS
B31: d8r1_design_ppi_789_dldesign_0_cycle1_af2pred (protein)
chain: ALEERLRAALEAARELRERGVEEGWSPGELANAVLALAKEAGLPLEAQNTLAAAAMVPGERAEILLEKAEEIV
B32: d8r1_design_ppi_86_dldesign_0_cycle1_af2pred (protein)
chain: GARAAALAAAAALNAAAAKADAAAAKAYGRAAVAAARAYFAGADGAELLALVAKVGAEDPAVAADILAIATAALAAAA
B33: d8r1_design_ppi_499_dldesign_0_cycle0_af2pred (protein)
chain: GMARSLQRAAENTAARAAEYLRDPAKAEIGRNALAAAAALTEKAAAEAGLSPEEAAAAAAATRAATLAAAA
B34: d8r1_design_ppi_1244_dldesign_0_cycle1_af2pred (protein)
chain: EEEAEKERERYEKAYYFAKAAIAAASSGLPAAVAAAKAFLQKAGEEIPEFLPAAKAATTAAEITAVATKVAAYAAAKIS
B35: d8r1_design_ppi_997_dldesign_0_cycle1_af2pred (protein)
chain: ALSDAQSFVKAAKAAAEKAKELAKKDPEVAAKAVETAKKLAEAAVKASPEAKPQAEEAKKLAEEAKKVVEEAKKKAA
B36: d8r1_design_ppi_254_dldesign_0_cycle0_af2pred (protein)
chain: AAAKALAEAALREVGSALSEAISLTSKDPKKGEEKFKEAEALAKAKVAEMEAIDPAVGAALKAAVDALLAQTKLIMEKIKEAKK
B37: d8r1_design_ppi_1260_dldesign_0_cycle1_af2pred (protein)
chain: MTAEEALAEMEKLTKEMKEVSPLAGNAMEAHLNKAKELVAAVAAEDPEKAAEVAAKSYEQAKALYKAMKEMIEEEKKEKELA
B38: d8r1_design_ppi_1130_dldesign_0_cycle1_af2pred (protein)
chain: SMEEAEKAAKEIIELAKKAAEDPSYIDELAALAAKYIGSPEAKEALAEAIKILSKKSPELAKQFLAKYSAALAALRAAA

Biological target: PDL1, Q9NZQ7
Sequence (Q9NZQ7 whole entry): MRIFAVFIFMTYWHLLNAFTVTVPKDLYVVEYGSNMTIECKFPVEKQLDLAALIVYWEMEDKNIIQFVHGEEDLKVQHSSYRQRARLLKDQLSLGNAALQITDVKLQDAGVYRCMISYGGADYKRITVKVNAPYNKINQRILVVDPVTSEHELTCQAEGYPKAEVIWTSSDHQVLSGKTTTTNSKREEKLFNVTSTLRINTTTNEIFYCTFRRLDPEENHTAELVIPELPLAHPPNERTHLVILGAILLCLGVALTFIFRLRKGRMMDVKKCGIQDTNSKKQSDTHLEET

Row | Binder | binding in a display sort
1 | B1 | not found
2 | B2 | not found
3 | B3 | not found
4 | B4 | not found
5 | B5 | not found
6 | B6 | not found
7 | B7 | not found
8 | B8 | not found
9 | B9 | not found
10 | B10 | binds (active)
11 | B11 | not found
12 | B12 | not found
13 | B13 | not found
14 | B14 | not found
15 | B15 | not found
16 | B16 | not found
17 | B17 | not found
18 | B18 | not found
19 | B19 | not found

Row | Binder | binding in a display sort
20 | B20 | not found
21 | B21 | not found
22 | B22 | not found
23 | B23 | not found
24 | B24 | not found
25 | B25 | not found
26 | B26 | not found
27 | B27 | not found
28 | B28 | not found
29 | B29 | not found
30 | B30 | not found
31 | B31 | not found
32 | B32 | not found
33 | B33 | not found
34 | B34 | not found
35 | B35 | not found
36 | B36 | not found
37 | B37 | not found
38 | B38 | not found
